Reference: PubChem BioAssay
For some assays here: Results with a measured potency or affinity are listed apart. Calls of active or inactive are those of the source. Unless noted, no rule for the calls is given here.

Key:
[1] = antimalarial activity against Dd2 strain (AID 2302;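 active = growth inhibition above 50% at the single 2 µM test dose, taken to imply half-maximal potency below 2 µM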;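 also: 0% = DMSO untreated growth and 100% = chloroquine plus artemisinin killed control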); details: P. falciparum Dd2 in RBCs, LDH growth readout, 72 h; at 2 µM; active compounds read high
[2] = human hepatoma cell viability loss – ATP luminescence, cytotoxicity control for P. falciparum antimalarial project, primary screen (AID 2303;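 active = inhibition above 50%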;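 also: 0% = DMSO wells and 100% = digitonin-killed cells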); details: HepG2 viability, 24-48 h, at 10 µM, active compounds read high
[3] = biological target: L-lactate dehydrogenase (Plasmodium falciparum (isolate CDC / Honduras)) (UniProt Q27743); experiment: PfLDH activity inhibition – cell lysate, 3D7 strain, counter-screen for P. falciparum growth inhibition project (AID 2304);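 also: 0% = vehicle and 100% = reference inhibitor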; details: P. falciparum 3D7 crude extract, LDH APAD/NBT absorbance; at 2 µM; active compounds read high
[4] = inhibition of 3D7 malaria parasite growth – strain 3D7 (AID 2306);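 also: 0% = DMSO wells and 100% = chloroquine plus artemisinin control wells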; details: P. falciparum 3D7 erythrocytic growth, LDH absorbance, 72 h; at 2 µM; active compounds read high
[5] = biological target: Calcium-dependent protein kinase 1 (Plasmodium falciparum (isolate 3D7)) (UniProt P62344); experiment: PfCDPK1 kinase inhibitors, biochemical, TCAMS library (AID 1159585; cut-off not given, nearly all actives have IC50 up to about 0.98 µM;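 also: inhibitors leave more ATP so luminescence rises with inhibition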); details: recombinant PfCDPK1, Kinase-Glo ATP depletion luminescence
[6] = biological target: Plasmodium falciparum protein kinase 6 (PK6, PF3D7_1337100) (UniProt Q8IDW1); experiment: PfPK6 kinase inhibitors, biochemical, TCAMS library (AID 1159586); details: recombinant PfPK6, Kinase-Glo ATP depletion luminescence
[7] = biological target: Protein kinase 7 (PK7), Plasmodium falciparum 3D7 (PF3D7_0213400) (UniProt Q7YTF7); experiment: inhibition of Plasmodium PK7 catalytic activity – biochemical, TCAMS antimalarial set, Kinase-Glo luminescence (AID 1159587); details: recombinant PfPK7, Kinase-Glo ATP depletion luminescence
[8] = biological target: Calcium-dependent protein kinase 4 (Plasmodium falciparum (isolate 3D7)) (UniProt Q8IBS5); experiment: PfCDPK4 kinase inhibitors, biochemical, TCAMS library (AID 1159588; cut-off not given, nearly all actives have IC50 up to about 0.91 µM); details: recombinant PfCDPK4, Kinase-Glo ATP depletion luminescence
Calcium-dependent protein kinase 4 (Plasmodium falciparum (isolate 3D7)), sequence (Q8IBS5 whole entry, looked up): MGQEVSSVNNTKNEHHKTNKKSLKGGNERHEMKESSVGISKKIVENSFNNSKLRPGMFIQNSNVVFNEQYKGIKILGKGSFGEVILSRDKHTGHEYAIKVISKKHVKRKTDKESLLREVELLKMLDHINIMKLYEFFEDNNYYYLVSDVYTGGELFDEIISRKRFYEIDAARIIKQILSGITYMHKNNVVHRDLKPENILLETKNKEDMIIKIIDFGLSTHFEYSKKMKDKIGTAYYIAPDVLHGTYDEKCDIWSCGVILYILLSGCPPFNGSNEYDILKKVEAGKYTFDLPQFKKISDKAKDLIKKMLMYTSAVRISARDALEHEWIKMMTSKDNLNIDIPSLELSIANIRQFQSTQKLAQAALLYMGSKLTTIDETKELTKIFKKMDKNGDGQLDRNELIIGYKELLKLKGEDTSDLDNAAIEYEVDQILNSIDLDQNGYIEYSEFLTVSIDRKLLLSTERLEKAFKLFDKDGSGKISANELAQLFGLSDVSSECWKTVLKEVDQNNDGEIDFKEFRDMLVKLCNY

Calcium-dependent protein kinase 1 (Plasmodium falciparum (isolate 3D7)), sequence (P62344 whole entry, looked up): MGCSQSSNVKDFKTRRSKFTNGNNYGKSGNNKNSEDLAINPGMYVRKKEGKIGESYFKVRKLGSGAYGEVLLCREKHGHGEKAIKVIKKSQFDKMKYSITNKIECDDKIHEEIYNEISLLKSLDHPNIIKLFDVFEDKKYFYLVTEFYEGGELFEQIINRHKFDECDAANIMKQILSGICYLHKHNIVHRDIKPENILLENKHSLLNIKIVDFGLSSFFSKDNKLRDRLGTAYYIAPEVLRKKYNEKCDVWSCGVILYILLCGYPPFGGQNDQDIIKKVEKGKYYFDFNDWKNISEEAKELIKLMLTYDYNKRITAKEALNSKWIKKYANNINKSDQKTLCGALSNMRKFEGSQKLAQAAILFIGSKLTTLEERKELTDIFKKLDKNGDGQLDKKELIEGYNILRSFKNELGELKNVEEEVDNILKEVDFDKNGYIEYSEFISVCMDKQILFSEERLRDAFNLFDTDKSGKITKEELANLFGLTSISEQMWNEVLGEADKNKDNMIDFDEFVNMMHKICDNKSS
Protein kinase 7 (PK7), Plasmodium falciparum 3D7 (PF3D7_0213400), sequence (Q7YTF7 1-343): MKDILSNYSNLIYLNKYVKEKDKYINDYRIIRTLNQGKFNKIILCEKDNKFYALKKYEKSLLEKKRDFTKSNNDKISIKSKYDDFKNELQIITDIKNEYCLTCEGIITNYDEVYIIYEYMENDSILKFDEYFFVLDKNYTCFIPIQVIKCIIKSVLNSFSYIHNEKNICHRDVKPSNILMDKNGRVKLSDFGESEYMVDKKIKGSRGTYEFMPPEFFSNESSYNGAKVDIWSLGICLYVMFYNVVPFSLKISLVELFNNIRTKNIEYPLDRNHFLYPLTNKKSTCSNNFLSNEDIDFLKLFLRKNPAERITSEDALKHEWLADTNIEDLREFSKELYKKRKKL
Plasmodium falciparum protein kinase 6 (PK6, PF3D7_1337100), sequence (Q8IDW1 1-305): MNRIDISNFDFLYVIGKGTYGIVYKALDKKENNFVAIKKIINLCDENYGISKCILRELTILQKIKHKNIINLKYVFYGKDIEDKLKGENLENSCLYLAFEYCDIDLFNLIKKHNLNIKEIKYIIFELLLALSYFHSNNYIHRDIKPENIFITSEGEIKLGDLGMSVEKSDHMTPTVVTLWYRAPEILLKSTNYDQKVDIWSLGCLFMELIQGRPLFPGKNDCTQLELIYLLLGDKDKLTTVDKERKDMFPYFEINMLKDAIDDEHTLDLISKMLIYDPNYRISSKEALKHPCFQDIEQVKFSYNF
L-lactate dehydrogenase (Plasmodium falciparum (isolate CDC / Honduras)), sequence (Q27743 whole entry, looked up): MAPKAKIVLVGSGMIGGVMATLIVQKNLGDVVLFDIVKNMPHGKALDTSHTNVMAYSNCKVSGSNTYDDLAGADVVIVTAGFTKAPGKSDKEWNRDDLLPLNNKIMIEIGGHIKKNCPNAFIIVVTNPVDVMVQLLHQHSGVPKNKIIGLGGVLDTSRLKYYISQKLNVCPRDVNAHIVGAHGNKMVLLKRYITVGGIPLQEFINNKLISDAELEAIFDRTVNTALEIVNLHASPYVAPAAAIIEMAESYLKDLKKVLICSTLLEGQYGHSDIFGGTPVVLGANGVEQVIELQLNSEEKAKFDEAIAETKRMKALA

CCn1c(-c2nonc2N)nc2cnc(Oc3cccc(NC(=O)c4ccc(OCCCN5CCCCC5)cc4)c3)cc21
inactive: growth inhibition [1] 12% | inhibition [2] 38% | inhibition [3] -4% | outcome [5] | outcome [6] | outcome [7] | outcome [8]
active: growth inhibition [4] 90%

COc1cccc(C2CCN(CCN3CCC(NC(=O)c4ccc(-c5ccc(C#N)cc5)cc4)CC3)CC2)c1
inactive: growth inhibition [1] 47% | inhibition [2] 28% | inhibition [3] 6% | outcome [5] | outcome [6] | outcome [7] | outcome [8]
active: growth inhibition [4] 98%

COc1ccc2nccc([C@@H](O)CN3CCC(NC(=O)C(c4ccsc4)N4CCN(c5ccccc5OC)CC4)CC3)c2c1 (stereo not given in full)
inactive: inhibition [2] 11% | inhibition [3] -2% | outcome [5] | outcome [6] | outcome [7] | outcome [8]
active: growth inhibition [1] 50% | growth inhibition [4] 95%

O=c1cc(NC[C@@H]2CCC[C@@H]2NCc2ccc(Cl)c(Cl)c2)[nH]c2ccccc12
active: growth inhibition [1] 75% | growth inhibition [4] 100%
inactive: inhibition [2] 9% | inhibition [3] -1% | outcome [5] | outcome [6] | outcome [7] | outcome [8]

CN(C)CCOc1ccc2c(c1)CN(C)CC2c1ccccc1 (stereo not given)
active: growth inhibition [4] 91%
inactive: growth inhibition [1] -1% | inhibition [2] 15% | inhibition [3] -2% | outcome [5] | outcome [6] | outcome [7] | outcome [8]

Cc1cccc(-c2ccc(NC(=O)C3CCN(Cc4cccc(O)c4)CC3)cc2)c1
active: growth inhibition [1] 64% | growth inhibition [4] 92%
inactive: inhibition [2] 21% | inhibition [3] 0% | outcome [5] | outcome [6] | outcome [7] | outcome [8]

Cc1cc(F)ccc1-c1nc(NCCCN2CCCC2=O)nc2c1ccc(=O)n2-c1c(F)cccc1F
inactive: inhibition [2] -7% | inhibition [3] -5% | outcome [5] | outcome [6] | outcome [7] | outcome [8]
active: growth inhibition [1] 80% | growth inhibition [4] 88%

Cc1[nH]c(C)c(-c2ccc(-c3ccc(OC(F)(F)F)cc3)nc2)c(=O)c1Cl
inactive: inhibition [2] 11% | inhibition [3] -6% | outcome [5] | outcome [6] | outcome [7] | outcome [8]
active: growth inhibition [1] 95% | growth inhibition [4] 95%

CCC(CC)n1c(C)cc2c3c(N)nc(N)nc3ccc21
inactive: inhibition [3] 1% | outcome [5] | outcome [6] | outcome [7] | outcome [8]
active: growth inhibition [1] 95% | inhibition [2] 61% | growth inhibition [4] 95%

CC(CN1CCN(C)CC1)C(=O)Nc1ccc(-c2ccc(-c3nc4ccc(F)cc4[nH]3)cc2)cc1 (stereo not given)
inactive: inhibition [2] 19% | inhibition [3] -5% | outcome [5] | outcome [6] | outcome [7] | outcome [8]
active: growth inhibition [1] 87% | growth inhibition [4] 101%

NCCC(=O)Nc1ccc(-c2cnc3[nH]cc(-c4ccc(C(=O)O)cc4)c3c2)cn1
inactive: inhibition [2] -8% | inhibition [3] 3% | outcome [5] | outcome [6] | outcome [7] | outcome [8]
active: growth inhibition [1] 67% | growth inhibition [4] 99%

c1ccc(C2CCC(N3CCC(N4CCCC4)CC3)CC2)cc1 (stereo not given)
active: growth inhibition [4] 102%
inactive: growth inhibition [1] 46% | inhibition [2] 9% | inhibition [3] -2% | outcome [5] | outcome [6] | outcome [7] | outcome [8]

CCCCCN(C(=O)Nc1cc(C(F)(F)F)cc(C(F)(F)F)c1)C(C)c1nc2ccccc2c(=O)n1CC (stereo not given)
inactive: inhibition [2] -3% | inhibition [3] 3% | outcome [5] | outcome [6] | outcome [7] | outcome [8]
active: growth inhibition [1] 101% | growth inhibition [4] 100%

O=C(Nc1ccc(OC2CCN(Cc3ccc(F)cc3)CC2)c(Cl)c1)c1ccco1
inactive: inhibition [2] 2% | inhibition [3] -4% | outcome [5] | outcome [6] | outcome [7] | outcome [8]
active: growth inhibition [1] 95% | growth inhibition [4] 95%

CCOC(=O)c1ccc(-c2c(C(F)(F)F)noc2-c2cc(CC)c(OC)cc2O)o1
active: growth inhibition [1] 95% | growth inhibition [4] 100%
inactive: inhibition [2] -7% | inhibition [3] 1% | outcome [5] | outcome [6] | outcome [7] | outcome [8]

CC(C)[C@H](NC(=O)c1c(F)cccc1F)C(=O)Nc1ccc(Cc2nc3ccccc3s2)cc1
inactive: inhibition [2] 3% | inhibition [3] 0% | outcome [5] | outcome [6] | outcome [7] | outcome [8]
active: growth inhibition [1] 72% | growth inhibition [4] 82%

COc1ccccc1Cn1ccnc1SCC(=O)Nc1cc(C(F)(F)F)ccc1Cl
inactive: inhibition [2] 12% | inhibition [3] 1% | outcome [5] | outcome [6] | outcome [7] | outcome [8]
active: growth inhibition [1] 97% | growth inhibition [4] 96%

COC(=O)/C=C/c1ccc(CCC(C)NCC(O)c2cccc(Cl)c2)cc1 (stereo not given)
inactive: inhibition [2] 5% | inhibition [3] 4% | outcome [5] | outcome [6] | outcome [7] | outcome [8]
active: growth inhibition [1] 77% | growth inhibition [4] 94%

COc1ccc(-c2ccc(CNCc3ccsc3)cc2)cc1S(=O)(=O)NCCN1CCCC1
inactive: growth inhibition [1] 30% | inhibition [2] 22% | inhibition [3] 3% | outcome [5] | outcome [6] | outcome [7] | outcome [8]
active: growth inhibition [4] 94%

Cn1ccc(C(=O)Nc2ccc3c(c2)CN(Cc2ccc(N4CCCC4)o2)CCC3)n1
active: growth inhibition [1] 72% | growth inhibition [4] 80%
inactive: inhibition [2] 19% | inhibition [3] 4% | outcome [5] | outcome [6] | outcome [7] | outcome [8]

CCOc1ccc(C2CCN(CCCCNC(=O)c3ccc(NC(=O)c4ccc(Cl)cc4)cc3)CC2)c(CC)c1
inactive: inhibition [2] 44% | inhibition [3] -4% | outcome [5] | outcome [6] | outcome [7] | outcome [8]
active: growth inhibition [1] 64% | growth inhibition [4] 100%

CN(CCCCCN1CCC(NC(=O)Nc2ccc(Oc3ccccc3)cc2)C1)C(=O)/C=C/c1ccc(Cl)c(Cl)c1 (stereo not given)
active: inhibition [2] 50% | growth inhibition [4] 98%
inactive: growth inhibition [1] 14% | inhibition [3] -2% | outcome [5] | outcome [6] | outcome [7] | outcome [8]

CCCC1(NC[C@@H](O)[C@H](Cc2ccccc2)NC(=O)c2cc(NCC)cc(N3CCCCS3(=O)=O)c2)CC1
active: growth inhibition [1] 98% | growth inhibition [4] 98%
inactive: inhibition [2] 1% | inhibition [3] 0% | outcome [5] | outcome [6] | outcome [7] | outcome [8]

FC(F)(F)c1ccc2nc(-c3ccc(-c4cccc(CN5CCN(c6ccncc6)CC5)c4)cc3)[nH]c2c1
inactive: inhibition [3] 2% | outcome [5] | outcome [6] | outcome [7] | outcome [8]
active: growth inhibition [1] 99% | inhibition [2] 82% | growth inhibition [4] 101%

CCc1cccc(NC(=O)c2ccc(CN3CCCN(CC4CCCCC4)CC3)cc2)c1
inactive: growth inhibition [1] 36% | inhibition [2] 44% | inhibition [3] 0% | outcome [5] | outcome [6] | outcome [7] | outcome [8]
active: growth inhibition [4] 84%

c1ccc(CN2CCC(NCc3ccc(-c4cncc5ccccc45)cc3)CC2)cc1
active: growth inhibition [4] 98%
inactive: growth inhibition [1] 19% | inhibition [2] 21% | inhibition [3] -3% | outcome [5] | outcome [6] | outcome [7] | outcome [8]

N#Cc1ccc2c(c1)CCN(CCC1CCC(NC(=O)c3cc4cccc([N+](=O)[O-])c4[nH]3)CC1)C2 (stereo not given)
inactive: growth inhibition [1] 28% | inhibition [2] -4% | inhibition [3] -5% | outcome [5] | outcome [6] | outcome [7] | outcome [8]
active: growth inhibition [4] 100%

COc1ccc(C2C(C(=O)Nc3cc(OC)c(OC)c(OC)c3)c3cc(OC)c(OC)cc3C(=O)N2C)cc1 (stereo not given)
inactive: inhibition [2] 9% | inhibition [3] 2% | outcome [5] | outcome [6] | outcome [7] | outcome [8]
active: growth inhibition [1] 100% | growth inhibition [4] 98%

CC(C)c1ccc(NC(=O)c2ccc(C(=O)NC3CCN(Cc4ccccc4)CC3)cc2)cc1
active: growth inhibition [4] 88%
inactive: growth inhibition [1] 7% | inhibition [2] 30% | inhibition [3] -3% | outcome [5] | outcome [6] | outcome [7] | outcome [8]

Oc1ccc(Cl)cc1-c1cc(C(F)(F)F)nc(-c2ccccc2)n1
inactive: inhibition [2] 20% | inhibition [3] 3% | outcome [5] | outcome [6] | outcome [7] | outcome [8]
active: growth inhibition [1] 92% | growth inhibition [4] 99%

Cc1ccc(-n2cc(CNCC3CCN(CCO)CC3)c(-c3ccc(F)cc3)n2)cc1
active: growth inhibition [4] 91%
inactive: growth inhibition [1] 18% | inhibition [2] 29% | inhibition [3] -1% | outcome [5] | outcome [6] | outcome [7] | outcome [8]

CCCCCCCCc1[nH]c(C)c(Br)c(=O)c1Br
active: growth inhibition [1] 95% | growth inhibition [4] 96%
inactive: inhibition [2] 2% | inhibition [3] 2% | outcome [5] | outcome [6] | outcome [7] | outcome [8]

CCN1CCN(c2cc(C)c3cc(NC(=O)c4cc(OC)cc(OC)c4)ccc3n2)CC1
inactive: inhibition [2] 0% | inhibition [3] 4% | outcome [5] | outcome [6] | outcome [7] | outcome [8]
active: growth inhibition [1] 90% | growth inhibition [4] 102%

Cc1cc2c(cc1C(F)(F)F)N(C(=O)Nc1ccc(C(=O)NC3CCN(Cc4ccccc4)C3)cc1)CC2 (stereo not given)
active: growth inhibition [4] 100%
inactive: growth inhibition [1] 48% | inhibition [2] 19% | inhibition [3] -6% | outcome [5] | outcome [6] | outcome [7] | outcome [8]

CC(C)(C)c1ccc(C(=O)Nc2cccc(Nc3c(C(=O)NCc4cccc(C(F)(F)F)c4)cnc4c(O)cccc34)c2)cc1
inactive: inhibition [2] 40% | inhibition [3] 1% | outcome [5] | outcome [6] | outcome [7] | outcome [8]
active: growth inhibition [1] 79% | growth inhibition [4] 83%

O=C(Nc1ccc(-c2csc(-c3nc4ccccc4[nH]3)c2)cc1)Nc1ccc(F)c(F)c1F
active: growth inhibition [1] 64% | inhibition [2] 67% | growth inhibition [4] 100%
inactive: inhibition [3] 2% | outcome [5] | outcome [6] | outcome [7] | outcome [8]

O=[N+]([O-])c1cccc(CNC2CCN(Cc3ccc(Cl)c(Cl)c3)CC2)c1
active: growth inhibition [1] 71% | growth inhibition [4] 100%
inactive: inhibition [2] 5% | inhibition [3] 3% | outcome [5] | outcome [6] | outcome [7] | outcome [8]

CC1CCCN(C(=O)c2cc(-c3ccccn3)nc3c(Cl)cccc23)C1 (stereo not given)
active: growth inhibition [4] 86%
inactive: growth inhibition [1] 9% | inhibition [2] 2% | inhibition [3] -5% | outcome [5] | outcome [6] | outcome [7] | outcome [8]

CC(C)CCN(Cc1cncn1Cc1cccc(Cl)c1)C(=O)c1cncc(-c2ccccc2)c1
active: growth inhibition [4] 99%
inactive: growth inhibition [1] -1% | inhibition [2] 9% | inhibition [3] -2% | outcome [5] | outcome [6] | outcome [7] | outcome [8]

CCN(CC)CCN(Cc1ccc(-c2ccc(C(F)(F)F)cc2)cc1)C(=O)Cn1cc(CCCc2cccc(F)c2F)c(=O)c2ccccc21
active: growth inhibition [4] 89%
inactive: growth inhibition [1] 20% | inhibition [2] 13% | inhibition [3] -4% | outcome [5] | outcome [6] | outcome [7] | outcome [8]
